Most compounds without a hit are left out; they make up all but 27% or so of the library.
CYP2C19 activ: activators of human cytochrome P450 2C19 | P33261 | recombinant CYP2C19, luciferin-H EGE luminescence; hits give high values; 0 = fully inhibited enzyme, 1 = untreated enzyme | activation factor at 5 µM | 96,000 tested, under 10 active | AID 1025;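 active means activation factor of at least 2 at 5 µM in the primary screen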;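 further: 0 = wells with 2.5 mM tranylcypromine and 1 = vehicle-only wells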
CYP2C9 activ: increases human cytochrome P450 2C9 activity; recombinant CYP2C9, luciferin-H conversion, luminescence; hits give high values; factor 1 = untreated enzyme, 0 = blocked; activation factor at 5 µM; 1.4% of 96,000 active; AID 1024;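 active means activation factor of 2 or more for CYP2C9 at a 5 µM dose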;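 further: 0 = sulfaphenazole-blocked wells and 1 = vehicle-only wells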
CYP2C9 inhib: blocks human cytochrome P450 2C9. CYP2C9 Supersomes, luciferin-H conversion, luminescence. inhibition, % at 5 µM. 20% of 96,000 active. AID 777;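 active means blocking of liver enzyme CYP2C9 beyond about 50% at 5 µM, limit read from the data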
Cav3 T inh: human Cav3.2 channel inhibition, primary screen; Cav3.2-expressing cells, Fluo-4 calcium fluorescence FDSS; hits give low values; 4% of 100,000 active; B-score at 10 µM; AID 449739; O95180;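 active means single-dose well whose peak fluorescence ratio is a statistical outlier from its plate by either plate-standardised score or position-corrected B-score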
CYP2C19 inh: inhibitors of human CYP2C19; CYP2C19 Supersomes, luciferin-H EGE luminescence, 30 min; P33261; AID 778; inhibition, % at 5 µM; 21% of 96,000 active;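 active means CYP2C19 inhibition above a set limit at 5 µM in the primary screen, cut at about 50% in these data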;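 further: plate controls were negative control wells for no effect and 2.5 mM tranylcypromine positive control for full effect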
Active calls of the source: *.

How did Cc1cc(C)cc(NS(=O)(=O)c2ccc3[nH]cc(C(=O)NCc4ccco4)c(=O)c3c2)c1 do in these assays?
CYP2C19 activ: 0.9; CYP2C9 activ: 0.4; CYP2C9 inhib: 65*; Cav3 T inh: -1.1; CYP2C19 inh: 12

What do the screens show for `O=C(c1cc2c(s1)CCCCC2)N1CCN(c2ncccn2)CC1`?
CYP2C19 activ: 0.3; CYP2C9 activ: 0.1; CYP2C9 inhib: 92*; Cav3 T inh: -1.8; CYP2C19 inh: 69*

How did Cn1c(C(=O)OCC(=O)NCCc2ccccc2)cc2sccc21 do in these assays?
CYP2C19 activ: 0.7; CYP2C9 activ: 0.3; CYP2C9 inhib: 69*; Cav3 T inh: -0.14; CYP2C19 inh: 32

How did CN(C)Cc1c(O)ccc2oc(Cc3ccccc3)cc12 do in these assays?
CYP2C19 activ: 0.3; CYP2C9 activ: 0.8; CYP2C9 inhib: 23; Cav3 T inh: 0.12; CYP2C19 inh: 72*

Results for Cc1ccc(N2C(N)=C(C#N)C(c3cccs3)C3=C2CC(C)(C)CC3=O)cc1 (stereo not drawn) ?
CYP2C19 activ: 0.6; CYP2C9 activ: 0.2; CYP2C9 inhib: 80*; Cav3 T inh: 0.85; CYP2C19 inh: 42

How did Cc1ccccc1CN1[C@@H](C(C)C)COCCS1(=O)=O do in these assays?
Cav3 T inh: 0.41

What do the screens show for `CCc1ccc(NC(=O)c2onc(C)c2Cl)cc1`?
CYP2C19 activ: 1.1; CYP2C9 activ: 1; CYP2C9 inhib: 4; Cav3 T inh: -0.7; CYP2C19 inh: -6

How did COc1ccc(CC(=O)Nc2nc(C)cs2)cc1OC do in these assays?
CYP2C19 activ: 0.4; CYP2C9 activ: 0.7; CYP2C9 inhib: 30; Cav3 T inh: 0.42; CYP2C19 inh: 60*

Results for Cc1cccc(NC(=O)COc2nsnc2N2CCOCC2)c1 ?
CYP2C19 activ: 0.4; CYP2C9 activ: 0.8; CYP2C9 inhib: 17; Cav3 T inh: 0.13; CYP2C19 inh: 56*

How did CCOC(=O)c1cc(NC(=O)N2CCCCC2)c(C)nc1C do in these assays?
CYP2C19 activ: 0.9; CYP2C9 activ: 1.1; CYP2C9 inhib: -10; Cav3 T inh: 0.0019; CYP2C19 inh: 11

Results for Cc1ccc(C)c(C(C)NC(=O)C2C3CCC(O3)C2C(=O)O)c1 (stereo not drawn) ?
CYP2C19 activ: 0.9; CYP2C9 activ: 0.9; CYP2C9 inhib: 6; Cav3 T inh: 0.36; CYP2C19 inh: 5

How did COc1ccc(N(CC(=O)NCCSCc2c(F)cccc2Cl)S(C)(=O)=O)cc1OC do in these assays?
CYP2C19 activ: 1.2; CYP2C9 activ: 0.1; CYP2C9 inhib: 87*; Cav3 T inh: 0.53; CYP2C19 inh: -20

How did Oc1ccccc1CNn1cnnc1 do in these assays?
CYP2C19 activ: 1.1; CYP2C9 activ: 1.1; CYP2C9 inhib: -12; Cav3 T inh: 0.68; CYP2C19 inh: -12

How did COc1ccc(OC)c(C(=O)c2ccc(C(=O)N3CCCCC3)cc2)c1 do in these assays?
CYP2C19 activ: 0.9; CYP2C9 activ: 0.3; CYP2C9 inhib: 73*; Cav3 T inh: 0.05; CYP2C19 inh: 13

What do the screens show for `CCCN1Cc2cccc(C(=O)N3CCN(c4ccccc4)CC3)c2C1=O`?
CYP2C19 activ: 0.5; CYP2C9 activ: 0.7; CYP2C9 inhib: 29; Cav3 T inh: -1.8; CYP2C19 inh: 50*

What do the screens show for `CCOC(=O)C1CCN(C(=O)c2ccc(OCC)c(OCC)c2)CC1`?
CYP2C19 activ: 1.1; CYP2C9 activ: 1.4; CYP2C9 inhib: -38; Cav3 T inh: -0.41; CYP2C19 inh: -8

How did CCCCCCn1c(=O)c(-c2nc3ccccc3c(=O)[nH]2)c(O)c2ccccc21 do in these assays?
CYP2C19 activ: 1.1; CYP2C9 activ: 1; CYP2C9 inhib: -5; CYP2C19 inh: -14

How did CCOc1cc(S(=O)(=O)N2CCC(C(N)=O)CC2)ccc1F do in these assays?
CYP2C19 activ: 1.1; CYP2C9 activ: 1.1; CYP2C9 inhib: -10; Cav3 T inh: 0.66; CYP2C19 inh: -7

What do the screens show for `COc1ccccc1NC(=O)CN1CCCCC1`?
CYP2C19 activ: 0.9; CYP2C9 activ: 0.6; CYP2C9 inhib: 37; Cav3 T inh: 0.099; CYP2C19 inh: 6

Results for C=C1CCN([C@@H](C)C(=O)NCc2ccc(Cl)cc2)S(=O)(=O)c2ccccc21 ?
Cav3 T inh: -0.85

How did c1cncc(CNC2CCCc3ccccc32)c1 (stereo not drawn) do in these assays?
CYP2C19 activ: 1.1; CYP2C9 activ: 1.2; CYP2C9 inhib: -16; Cav3 T inh: -0.19; CYP2C19 inh: -14

Results for c1ccc2c3c([nH]c2c1)-c1[nH]ncc1CC3 ?
CYP2C19 activ: 0.8; CYP2C9 activ: 0.3; CYP2C9 inhib: 67*; Cav3 T inh: 1.3; CYP2C19 inh: 24

Source: PubChem
